Experimental data as given in PubChem BioAssay AID1159580 (chemical genetic matrix, 2015).
Values joined by “and” are separate entries in the source; they are usually repeats but may differ in a detail not shown here. Equal values may be shown once. The campaign covered roughly 5,500 compounds. About 2,000 (36%) were called active. About 18% were inconclusive and are not listed. Rule as the data show it: active = normalized growth mostly below about 0.91 (no sharp cut-off); inconclusive = no clear call, values can overlap the other calls; inactive = mostly above about 0.92. This is one part of the list.

Assay: chemical genetic growth profiling, strain panel (AID 1159580);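 also: tested at 20 µM; growth read once vehicle control cultures reached saturation at 30 °C; 1 = growth at the plate median or of vehicle wells; lower values mean less growth of the strain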
Conditions: S. cerevisiae deletion strains, growth OD

Measured: normalized growth

C[N+]1(C)C2CC(OC(=O)[C@@H](CO)c3ccccc3)CC1C1OC12 (some centres not stated)
inactive: locus YAL021C, strain ccr4, hits give low values 0.987 | locus YAL026C, strain drs2, hits give low values 0.999 | locus YAL030W, strain snc1, hits give low values 0.968 | locus YBL061C, strain skt5, hits give low values 0.98 | locus YBR009C, strain hhf1, hits give low values 0.955 | locus YBR021W, strain FUR4, hits give low values 1.04 | locus YBR023C, strain chs3, hits give low values 0.958 | locus YBR171W, strain sec66, hits give low values 0.951 | locus YBR229C, strain ROT2, hits give low values 1.01 | locus YBR231C, strain swc5, hits give low values 0.982 | locus YBR279W, strain paf1, hits give low values 0.986 | locus YCL011C, strain gbp2, hits give low values 0.923 | locus YCL016C, strain dcc1, hits give low values 0.932 | locus YCL029C, strain bik1, hits give low values 1 | locus YCL061C, strain MRC1, hits give low values 0.977 | locus YCL069W, strain vba3, hits give low values 0.974 | locus YCR088W, strain abp1, hits give low values 0.989 | locus YDL005C, strain med2, hits give low values 0.989 | locus YDL035C, strain GPR1, hits give low values 1.02 | locus YDL040C, strain nat1, hits give low values 0.994 | locus YDL074C, strain BRE1, hits give low values 1.05 | locus YDL101C, strain DUN1, hits give low values 1.01 | locus YDL185W, strain tfp1, hits give low values 1.01 | locus YDL192W, strain arf1, hits give low values 1.03 | locus YDR001C, strain nth1, hits give low values 0.975 | locus YDR069C, strain doa4, hits give low values 0.977 | locus YDR101C, strain arx1, hits give low values 0.99 | locus YDR137W, strain rgp1, hits give low values 0.924 | locus YDR159W, strain sac3, hits give low values 1 | locus YDR162C, strain NBP2, hits give low values 1.02 | locus YDR195W, strain ref2 1.01 | locus YDR297W, strain sur2, hits give low values 0.976 | locus YDR318W, strain mcm21, hits give low values 1.03 | locus YDR334W, strain swr1, hits give low values 0.933 | locus YDR335W, strain msn5, hits give low values 0.968 | locus YDR388W, hits give low values 1.01 | locus YDR392W, strain spt3, hits give low values 0.934 | locus YDR502C, strain sam2, hits give low values 1.03 | locus YEL003W, strain gim4, hits give low values 0.996 | locus YEL037C, strain rad23, hits give low values 0.982 | locus YEL061C, strain CIN8 (second series), hits give low values 0.98 | locus YEL061C, strain CIN8, hits give low values 1.05 | locus YER015W, strain faa2, hits give low values 0.986 | locus YER016W, strain bim1, hits give low values 0.997 | locus YER110C, hits give low values 1.02 | locus YER111C, strain swi4, hits give low values 0.985 | locus YER155C, strain BEM2 (second series), hits give low values 1.02 | locus YER155C, strain BEM2, hits give low values 1.01 | locus YER167W, strain BCK2, hits give low values 1.03 | locus YFR010W, strain ubp6, hits give low values 0.978 | locus YGL078C, strain dbp3, hits give low values 1.01 | locus YGL086W, strain mad1, hits give low values 1 | locus YGL167C, strain pmr1, hits give low values 0.964 | locus YGL173C, strain kem1, hits give low values 0.969 | locus YGL227W, strain vid30, hits give low values 0.978 | locus YGL240W, strain doc1, hits give low values 1 | locus YGL248W, strain PDE1, hits give low values 1.01 | locus YGL253W, strain hxk2, hits give low values 0.97 | locus YGR135W, strain pre9, hits give low values 1.06 | locus YGR229C, strain SMI1, hits give low values 1.05 | locus YGR252W, strain gcn5, hits give low values 1.05 | locus YHR013C, strain ard1, hits give low values 0.957 | locus YHR027C, strain rpn1, hits give low values 0.957 | locus YHR030C, strain SLT2, hits give low values 1.02 and 1.03 | locus YHR079C, strain IRE1 (second series), hits give low values 1.02 | locus YHR079C, strain IRE1, hits give low values 1.03 | locus YHR094C, strain hxt1, hits give low values 1.01 | locus YHR129C, strain ARP1, hits give low values 1.01 | locus YHR142W, strain chs7, hits give low values 0.916 | locus YHR200W, strain rpn10, hits give low values 1.02 | locus YIL066C, strain RNR3, hits give low values 1.01 | locus YIL073C, strain SPO22, hits give low values 1.07 | locus YIL125W, strain kgd1, hits give low values 1.01 | locus YIR030C, strain dcg1, hits give low values 1.02 | locus YJL092W, strain hpr5, hits give low values 0.969 | locus YJL095W, strain BCK1 (second series), hits give low values 0.974 | locus YJL095W, strain BCK1, hits give low values 1.02 and 1.01 | locus YJL115W, strain asf1, hits give low values 0.958 | locus YJL129C, strain trk1, hits give low values 0.976 | locus YJL134W, strain LCB3, hits give low values 1 | locus YJL154C, strain vps35, hits give low values 0.975 | locus YJL164C, strain tpk1, hits give low values 1 | locus YJL166W, strain qcr8, hits give low values 0.959 | locus YJL168C, strain set2, hits give low values 1.01 | locus YJL187C, strain SWE1 (second series), hits give low values 1.01 | locus YJL187C, strain SWE1, hits give low values 0.976 | locus YJR043C, strain POL32, hits give low values 1.02
